Screening data as filed in PubChem BioAssay.
This is a sample that favours compounds with a hit; in the whole collection about 19% have one here.
HT1080-NT tox = kills 2HG-producing HT-1080-NT fibrosarcoma cells. Potency, µM (titrated, usually from 46.1 µM), usual class: cytotoxic. AID 686970. 360,000 compounds, 1.6% hits. HT-1080-NT fibrosarcoma viability, CellTiter-Glo ATP luminescence, 48 h;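 note: NT is the 2HG producing partner of a matched IDH1 knockdown line; nearly all actives have a fitted effect of over 55% in size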
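Fibrosarcoma NT cells, 750 per well in 5% FBS RPMI, were exposed to compound for 48 hours. Viability: CellTiter-Glo luminescence.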
DT40 TDP1 CPT = DT40-hTDP1 cell growth loss with CPT; chicken DT40 Tdp1-/-;hTDP1 cells + 20 nM CPT, ATP luminescence, 48 h; Potency, µM (top dose mostly 46.2 µM), most hits filed as inhibitors; 420,000 compounds, 12% hits; note: nearly all actives have a fitted effect of over 55% in size
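Cell growth measured by CellTiter-Glo luminescence after a minimum 48 h, 37 C compound exposure with 20 nM CPT in Tdp1-knockout DT40 cells stably expressing hTDP1, seeded 400/well; qHTS titration format.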
IL1B secr inh = blocks inflammasome-driven IL-1 beta release; THP-1 LPS/ATP IL-1B secretion, AlphaLISA, 16 h; hits give low values; AID 743279; activity change, % at 57.5 µM; 360,000 compounds, 4.7% hits; in the data active = activity change below about -50%; inconclusive = mostly about -30% to -49%
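Secreted IL-1B measured by AlphaLISA bead assay after 16 h compound exposure of THP-1 cells; compounds (final up to 57.5 uM) added 1 h before LPS (250 ng/mL) and ATP (1.25 mM) stimulation; lower signal means less secretion.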
HT1080 IDH1KD tx = HT-1080 IDH1 knockdown cell toxicity (counter line); AID 686971; HT-1080 IDH1 knockdown viability, ATP luminescence, 48 h; 360,000 compounds, 2% hits; Potency, µM (highest dose often 46.1 µM), usual class: cytotoxic
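Using the IDH1-knockdown HT-1080 line run in the same batch and compound series as the NT line, viability after 48 h at 37 °C was determined by CellTiter-Glo luminescence and expressed as % activity.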
TDP1 cell noCPT = qHTS for Inhibitors of human tyrosyl-DNA phosphodiesterase 1 (TDP1): qHTS in cells in absence of CPT; DT40 Tdp1-/- hTDP1 cells, no CPT, ATP luminescence, 48 h; Potency, µM (highest dose often 46.2 µM), most hits filed as inhibitors; 420,000 compounds, 15% hits; AID 686978, 2013; note: nearly all actives have a fitted effect of over 55% in size
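Seeded 400 DT40-hTDP1 cells/well (vehicle DMSO, no 20 nM CPT); pinned compounds; ≥48 hr at 37 °C; CellTiter-Glo luminescence as viability measure.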
A number is an active result; – = inactive; ? = inconclusive; · = not tested or not shown; [ ] = another dose, or the depositor's remark. Unless noted, calls come from the whole dose curve; as a rule, active = well fitted curve in the direction sought with a large enough effect; inconclusive = small, poorly fitted or top-dose-only effect, or another doubt; inactive = no such curve, though single readings can be large; an effect the other way counts as inactive or inconclusive.

SMILES	HT1080-NT tox	DT40 TDP1 CPT	IL1B secr inh	HT1080 IDH1KD tx	TDP1 cell noCPT
COc1cccc(CNC(=O)[C@@H]2CCCN2C(=O)[C@@H]2CCCN2)c1	–	–	–	–	–
COCC(=O)N1CCC(Oc2ccc(C(=O)N(C)CCCC3CCCC3)cc2)CC1	–	18µM	–	–	21µM
Cn1c(=O)n(C)c2cc([N+](=O)[O-])c(N3CCN(C(=O)c4ccccc4Br)CC3)cc21	?	?	?	–	21µM
CCOC1=C2[C@H](c3ccccc3Cl)N(S(=O)(=O)c3ccc(C)cc3)C[C@H]2C(C#N)(C#N)C(C#N)(C#N)C1	–	4.6µM	?	–	9.2µM
CC1(C(=O)NS(=O)(=O)c2ccc(Cl)cc2)CCN1C(=O)C1CC1 (stereo not given)	–	–	–	–	–
c1ccc(Cn2nnnc2C(c2cccs2)N2CCc3ccccc3C2)cc1 (stereo not given)	?	?	–	?	29.1µM
Cc1ccc(C(=O)C2CCN(C(=S)NCC3CCCO3)CC2)cc1 (stereo not given)	–	15µM	–	–	10µM
CCN(CC)C(=O)c1[nH]cnc1C(=O)NCCCCCNC(=O)OC(C)(C)C	–	–	–	–	–
COc1ccc(C2Nc3ccc(NC(=O)CO)cc3C(=O)N2Cc2cccc(Cl)c2)cc1COc1ccc(NC(C)=O)cc1 (stereo not given)	?	?	·	?	11.2µM
CCC(C)C(=O)OC1CCC=C2C=CC(C)C(CCC3CC(O)CC(=O)O3)C21 (stereo not given)	12µM	?	–	?	23µM
COc1ccc(CN2C(=O)c3cccnc3C2=O)cc1S(=O)(=O)N1CCOc2ccc(C)cc21	–	–	–	–	–
CCOC(=O)Cc1c(C)nc2c(-c3ccc(OC)cc3)c(C)nn2c1C	?	?	–	?	23µM
COc1cc(NC(=O)Nn2cnnc2)cc(OC)c1OC	–	–	–	–	–
CN(c1cccc(NC(=O)c2ccc(C(C)(C)C)cc2)c1)S(C)(=O)=O	23.1µM	23.1µM	?	?	20.6µM
Cc1c(OCC(=O)NC2CC(C)(C)NC(C)(C)C2)ccc2c3c(c(=O)oc12)CCC3	–	?	-54	–	–
COc1ccc2[nH]c(=O)c3c(c2c1)OC(C)(C)C=C3	?	14.6µM	-106.1	?	14.6µM
CCOc1c2c(c(-c3ccc4c(c3)OCO4)c3cc(OC)c(OC)cc13)C(=O)OC2	·	0.891µM	·	·	0.562µM
COc1ccc2cc3cc(C(=O)N4CCCCC4C)oc3nc2c1 (stereo not given)	–	16µM	?	–	?
Cc1cccc2cc(CN(CCN(C)C)C(=S)NCc3ccco3)c(=O)[nH]c12	–	–	–	–	?
COc1ccc2sc3cccc(NCCN(C)C)c3c(=O)c2c1	16µM	13µM	–	16µM	10µM
CCC1CN(C(=O)N2CCC(C(=O)NCc3cccs3)CC2)c2cc(C)ccc2O1 (stereo not given)	·	18µM	·	·	23µM
CCN(CC)CCCN1CC(=O)N2[C@@H](Cc3c([nH]c4ccccc34)C2(C)C)C1=O	–	–	–	–	–
COc1ccccc1N1CCN(C2CCN(S(=O)(=O)c3ccc(NC(C)=O)cc3)CC2)CC1	–	–	–	–	–
COc1ccc(-n2cc3c(c2-c2cccc(Br)c2)c(=O)n(C)c(=O)n3C)cc1OC	·	20.6µM	·	·	13µM
CCN1C(=O)[C@@H]2[C@@H](c3ccc(-c4ccc5c(c4)OCO5)c(OC)c3)N3CCCC[C@@]3(C(=O)OC)[C@@H]2C1=O	–	?	–	–	?
SMILES	HT1080-NT tox	DT40 TDP1 CPT	IL1B secr inh	HT1080 IDH1KD tx	TDP1 cell noCPT
COc1ccc(N(C(=O)CNC(=O)c2ccco2)C(C(=O)NCC2CCCO2)c2ccccc2)cc1 (stereo not given)	–	–	–	–	–
COc1cc(C)nc(-c2csc(C)n2)n1	–	–	–	–	–
O=C(CN1CCCCC1)Nc1cc(S(=O)(=O)N2CCOCC2)ccc1N1CCCC1	–	–	–	–	–
Cc1c[nH]c2cccc(OCC(CNC(C)(C)C)OC(=O)c3ccccc3)c12 (stereo not given)	–	–	–	–	–
Cc1ccc(-c2csc3ncn(-n4c(C)ccc4C)c(=O)c23)o1	–	23µM	–	–	18µM
COc1cc(/C=N/NC(=O)c2ccc3c(c2)OCCO3)cc(Cl)c1O	–	–	–	–	–
COC(=O)[C@H](CC(C)C)N(Cc1ccccc1)S(=O)(=O)N(Cc1ccccc1)[C@@H](CC(C)C)C(=O)OC	–	20.6µM	–	–	11.6µM
CC(NC(=O)C1CCN(S(=O)(=O)c2cccs2)CC1)c1cccc(Cl)c1 (stereo not given)	–	–	–	–	–
O=[N+]([O-])c1ccc2nonc2c1Nc1cccc(F)c1	–	–	–	–	–
CC(C)NC(=O)c1ccc2c(c1)N(CC(=O)N1CCCC1)C(=O)C(C)(C)O2	–	–	–	–	–
CC1CCCN(S(=O)(=O)c2ccc3oc(=O)ccc3c2)C1 (stereo not given)	–	–	–	–	–
Cc1cccc(N2C(=O)/C(=C\c3ccc(C(=O)O)cc3)c3ccccc3C2=O)c1	–	18µM	–	–	?
COc1ccc(N(C)C(=O)c2ccc(NC(=O)CCS(=O)(=O)c3cccs3)cc2)cc1	–	–	–	–	–
COc1ccc(S(=O)(=O)N2CCc3cc4c(cc3C2C)OCCCO4)cc1 (stereo not given)	–	16.4µM	–	–	?
Cc1c(NC(=O)CN2C(=O)C(=O)c3ccccc32)c(=O)n(-c2ccccc2)n1C	–	–	–	–	–
Oc1cccc(Nc2ncnc3c2oc2ccccc23)c1	–	12µM	?	?	?
O=C(NC12CC3CC(CC(C3)C1)C2)c1cc2nc(-c3ccco3)cc(C(F)(F)F)n2n1	–	21µM	–	–	26µM
COCCC(=O)N1CCC(Oc2ccc(C(=O)NCCSC)cc2)CC1	–	–	–	–	–
Cc1cc(C)nc(Nc2ccc(O)cc2)n1	–	–	–	–	–
Cc1ccccc1NC(=S)N/N=C/C(C)c1ccccc1 (stereo not given)	–	10µM	–	–	13µM
c1cc[n+](CCC[n+]2ccccc2)cc1	–	–	–	–	–
COc1cccc(NC(=O)C(C)(C)C)c1	–	–	–	–	–
CCOc1cc(/C=C2\SC(=S)N(C(C(=O)O)c3ccccc3)C2=O)ccc1O (stereo not given)	–	–	–	–	–
COCCn1c(=O)c(-c2cccs2)nc2cnc(Oc3ccc(OC)cc3)nc21	·	?	·	·	25.9µM
